{"source": "PubChem BioAssay AID1508600", "about": "(Functional Genomics Laboratory (NCATS/FGL), 2020)", "note": "The whole screen tested about 53,000 sequences, of which about 3,700 (7%) were called active. The full list was thinned out, with actives kept by preference. A number with no mark means an inactive call.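 How the source made its calls: active means gene knockdowns whose robust z-score for IL-1 alpha signal is at least 2 or at most -2, so actives lie on both sides; inactive means the rest.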", "data": [{"assay": "Components of the Cytosolic LPS Sensing Pathway: Gene Identification via Genome-wide siRNA Screen;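 further: robust z of the log signal after scaling to non-targeting control siRNA wells of the plate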", "conditions": "RAW264.7 macrophages, IL-1a HTRF, actives lie on both sides, screened at 100 nM (by protocol), cells primed 5 h with Pam3CSK4 first", "summary_of_the_method": "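IL-1a HTRF of supernatants after 24 hour LipidA transfection of Pam3CSK4-primed (5 hours) RAW264.7 cells, 48h post-siRNA transfection (100 nM). Scores: percent of plate negative-control median, then log-based robust z-score.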", "values": [{"sequence": "GGUGGAAGAUUAGUGACUUTT against Trim38", "z-score": 1.63}, {"sequence": "UGUCAGUGCAGAAUAGCACTT against Olfr658", "z-score": -1.17}, {"sequence": "GGUGAUGUUUUAUGGCAGGTT against Olfr1335", "z-score": 0.329}, {"sequence": "GGACCUCCCACAGUGUUAUTT against Enpp2", "z-score": -0.574}, {"sequence": "GGUUGAGUUUCAGUGCAUCTT against Klhl28", "z-score": -0.632}, {"sequence": "GGAUAUGCUGUGAAGUAUUTT against Plekhf2", "z-score": 1.68}, {"sequence": "GCGAUGUGGACAGAAGUACTT against Cyba", "z-score": 1.01}, {"sequence": "GGGCAACCUGGUUACACAUTT against Zfp637", "z-score": 1.25}, {"sequence": "AGUGCUCAUUAACUGUCGCTT against Snrpd2", "z-score": "-2.75 (active)"}, {"sequence": "GGAAAAAAUACCAGAAACATT against Klre1", "z-score": "-2.68 (active)"}, {"sequence": "GCAUUGUCAUGAUACAACATT against Fem1b", "z-score": 0.793}, {"sequence": "CCUACAACGAACGGGAGAATT against Dpm1", "z-score": 0.408}, {"sequence": "GGGUAUGCAGAAGGGAACATT against Nrap", "z-score": 0.424}, {"sequence": "GGACAUUCCUGAACAUAAUTT against Pcdha3", "z-score": -1.17}, {"sequence": "GGGAGAGUGGAUCAUCAAUTT against P2ry10", "z-score": -0.0942}, {"sequence": "GGAAUUCUCUCAGCAGAAGTT against 1110038F14Rik", "z-score": "-2.17 (active)"}, {"sequence": "CCUAGUACUUCGAAGAAAGTT against Tmem255a", "z-score": "-2.62 (active)"}, {"sequence": "GCACUUCGAAGAAAUAAAATT against Ahsa2", "z-score": 0.396}, {"sequence": "GGGAUAAAUAUGAAGAAAGTT against Tacc2", "z-score": -1.46}, {"sequence": "GGCUAAGAAUGAGACUGGUTT against Abcg4", "z-score": -0.0869}, {"sequence": "CCAAUAACAGGAUUGAGAATT against Tnfrsf8", "z-score": -0.528}, {"sequence": "GGCUUCAAACACUUCCUUGTT against Sh2d4b", "z-score": 0.818}, {"sequence": "GGUACUGCUAUGAGAAACUTT against Adam22", "z-score": 0.224}, {"sequence": "GCAUCUACUAUCCAAGUGATT against Alox8", "z-score": "2 (active)"}, {"sequence": "GGCAAUUUGUGGAUUAUUGTT against Olfr1105", "z-score": -0.458}, {"sequence": "GGGAACUGACAAAUGGAAGTT against Samsn1", "z-score": -0.0777}, {"sequence": "CCCGACUGAAUGCUCGGAUTT against Rnf220", "z-score": 0.386}, {"sequence": "GGAAAACACAGCUACGGAATT against Ak5", "z-score": "2.21 (active)"}, {"sequence": "GGUGUAGAAUAGGACAAAUTT against Ntsr2", "z-score": 0.43}, {"sequence": "GCCACUGGAGUAUAGCCAGTT against Pcnx3", "z-score": 0.019}, {"sequence": "GGGAAUUUUGAAAAGGCUGTT against Nphp3", "z-score": "2.12 (active)"}, {"sequence": "CCACUUAGGUUAGAAAGAATT against R3hdm1", "z-score": -0.77}, {"sequence": "GCAGAUCACCUUUUGUUUATT against Gdap2", "z-score": 0.767}, {"sequence": "CGCAAGCCUGACAUACUGCTT against Etv3", "z-score": 0.382}, {"sequence": "GGACAUUAUUUCUAUAUGGTT against Eif4e2", "z-score": -1.2}, {"sequence": "GGGCUAUAUAUAUUUCCACTT against Asns", "z-score": "2.75 (active)"}, {"sequence": "GGUUAAACUUGGUGAAUUATT against Kcnj16", "z-score": 0.901}, {"sequence": "GGAACUACUACUCACCUAUTT against Trhr", "z-score": -0.776}, {"sequence": "GGUUGGACAACAUAAUAAGTT against Riox2", "z-score": 1.17}, {"sequence": "GGUGAAUCUAUUUACCUGCTT against Fam71d", "z-score": 0.317}, {"sequence": "GGCCAGUGUGUGGUCUAAGTT against Cd1d2", "z-score": 1.89}, {"sequence": "GGUUGUGGACACAUCCAAATT against Aacs", "z-score": "2.08 (active)"}, {"sequence": "GGUCACAAACAGAUUAAUUTT against Ahcy", "z-score": -0.404}, {"sequence": "GGUGACAACACUUGUCAACTT against Ctnna2", "z-score": -0.551}, {"sequence": "CGCAGAUAAUAUCUUUGUCTT against Olfr461", "z-score": 0.389}, {"sequence": "GUCCCACACUGAUAAGAUUTT against Lcorl", "z-score": -0.602}, {"sequence": "GGAAAGAAAAACGUAGGCGTT against 4933402J07Rik", "z-score": -1.16}, {"sequence": "GGAGCUUAUCAACUACUAUTT against Cltc", "z-score": -0.181}, {"sequence": "GGUAUUGACAGGGAUCUGATT against Limk1", "z-score": 1.19}, {"sequence": "UUUGCUGUCCUUUCUUUCATT against Olfr122", "z-score": -1.84}, {"sequence": "GGCUGCUGACAUUUUCAUCTT against Lrrc28", "z-score": 1.53}, {"sequence": "GGAUCAAAUAACAAUGACATT against Hfm1", "z-score": -0.567}, {"sequence": "GCCACCUCCUACCAAAUGUTT against Sprr4", "z-score": -1}, {"sequence": "GGUGAUUACUCUUAUGUGATT against Slc7a8", "z-score": -0.663}, {"sequence": "GCCAUUCAAAAAUCAGCCGTT against Ddi2", "z-score": "-2.02 (active)"}, {"sequence": "GGAAUCGAGAUAUAAAAGGTT against Olfr352", "z-score": -1.29}, {"sequence": "GCCUUUUGAUGCUUCCUCUTT against Rusf1", "z-score": -0.696}, {"sequence": "CCAAAAAAGUUAGUUGUGGTT against Phf6", "z-score": 1.23}, {"sequence": "GGUUCUAGAUGCUAAUAAGTT against Ciao3", "z-score": -0.381}, {"sequence": "GGAAGAUGCCUUUUCCAAGTT against Syt1", "z-score": 0.752}, {"sequence": "GCCAUAUGGGCAGAUGUUUTT against Sec24b", "z-score": -0.682}, {"sequence": "GGCUCAGACCUGGAUACAUTT against Oas1e", "z-score": "-2.31 (active)"}, {"sequence": "GGACUAUGAGCAGAUGAAGTT against Calcb", "z-score": -0.217}, {"sequence": "GGAUGUUUGGACCAAUCACTT against Iba57", "z-score": -0.962}, {"sequence": "GUGAGAAGUUGUGUAGAGCTT against Fmc1", "z-score": 1.84}, {"sequence": "GCUUCCUUCUGCUAGAUGGTT against Oxct2a", "z-score": -0.409}, {"sequence": "GGUGAAUCAGACAUACUAUTT against Snupn", "z-score": "3.31 (active)"}, {"sequence": "GCCUUCUGAGAUAGUAGAUTT against Zcchc17", "z-score": 0.756}, {"sequence": "CCCUAUGCAAUAUCAAAAUTT against Hnrnpa1", "z-score": 1.22}, {"sequence": "GGUUAUGUGUUCCAUAGAUTT against Pcdhb13", "z-score": 0.248}, {"sequence": "CCCAAUAACAUCUUAAGAUTT against Lyn", "z-score": -0.254}, {"sequence": "GGAAAAGGUUAAACUUUGATT against Cenpc1", "z-score": 0.165}, {"sequence": "GGAGAGUACAGACACUGAGTT against Masp2", "z-score": -0.22}, {"sequence": "GGACUGACUCUUUUUUAACTT against Uba3", "z-score": -0.697}, {"sequence": "GGCACCCGAGUAGGUCAAATT against Carhsp1", "z-score": "6.02 (active)"}, {"sequence": "GGUUCUGGUUGAUAGAGAUTT against 4931428L18Rik", "z-score": 0.373}, {"sequence": "CCUACAGAAUAGAAAAUUCTT against Elmod2", "z-score": -0.161}, {"sequence": "GGAGUAGGAACAAAAAUUGTT against Polb", "z-score": -0.153}, {"sequence": "GGUAUUGGUCCAAUUUUUCTT against Gng7", "z-score": 0.187}, {"sequence": "GCAGAGUGCUCGUAGAGUGTT against Heatr5a", "z-score": 0.96}, {"sequence": "GGAUGAUGAAGUCAAAUUUTT against Slc26a5", "z-score": 0.0656}, {"sequence": "CCAGCAAGUAAAACAAGCUTT against Olfr803", "z-score": 0.998}, {"sequence": "CCUCCAGAUAACAAAUGCATT against Dlx3", "z-score": 0.335}, {"sequence": "CGUAGUACCCAUGAAUUACTT against Adora2a", "z-score": "4.87 (active)"}, {"sequence": "GCUUUGGCUCAAAGCACGUTT against Mcm3", "z-score": 1.93}, {"sequence": "GGUUCUCGUGUGGCACACUTT against B3gat2", "z-score": 0.126}, {"sequence": "GGCCUUUGGGACAUGUGUGTT against Olfr552", "z-score": "-2.05 (active)"}, {"sequence": "GGUUUUGGUAUCUCCAUGGTT against Olfr2", "z-score": -0.48}, {"sequence": "GGAUCAAUGUGGUACCUAUTT against Sf3a1", "z-score": "-2.79 (active)"}, {"sequence": "GGAAAGGAACAUAUUUGACTT against Gss", "z-score": 0.0774}, {"sequence": "GGCAGUGAUGUUUCUCUCGTT against Tmem198b", "z-score": 0.152}, {"sequence": "GGCACUCAGGAACUUCCUGTT against Eci3", "z-score": "-2.05 (active)"}, {"sequence": "GGUCUGUGGGAAACAUAAATT against Gria3", "z-score": -0.233}, {"sequence": "CCGUCAAAACAUUACCAUUTT against Hmcn2", "z-score": -0.363}, {"sequence": "GGAGAGGAUGCAUGUAAAATT against Fbxl22", "z-score": -1.19}, {"sequence": "GGCCGAAGCAUCUUCAAGATT against Wdr24", "z-score": 1.88}, {"sequence": "GGACUAAACAGAUUCACUATT against Rnase9", "z-score": "-2.42 (active)"}, {"sequence": "GCGCAUGAGUGCAAGGAUUTT against Prdm16", "z-score": 0.265}, {"sequence": "GGCUUAGCUUUUGUGAUUCTT against Olfr143", "z-score": -1.24}, {"sequence": "GCCAAGCCAUCUCAUUAAATT against Wdr18", "z-score": -0.724}, {"sequence": "GGUUGUUAUGGUCUCAUAUTT against Lrrc40", "z-score": -0.62}, {"sequence": "GGGAAUCUUGGCAUGAUGGTT against Olfr1030", "z-score": -0.325}, {"sequence": "CCAAUUUGUCAAAACAAUCTT against Slit2", "z-score": 0.681}, {"sequence": "GGUACUUUCGGACUCAGUUTT against Ipp", "z-score": -0.0605}, {"sequence": "CGAAGUGGUCAAGUUCUCUTT against Fbxo17", "z-score": "-2.09 (active)"}, {"sequence": "GGCCUUUCAUGAAAGCUCATT against Ublcp1", "z-score": "-3.07 (active)"}, {"sequence": "GGGAGAACAGUGUUCAGAGTT against Bhlha15", "z-score": -0.151}, {"sequence": "CCAAACGAAGGAAGCUGACTT against Taf6l", "z-score": "-2.09 (active)"}]}]}
